Measured values as given in PubChem BioAssay (NCI).
The panel holds about 83,000 compounds, 20% with a hit somewhere; the sample as a whole holds those more often.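 Activity criterion: percent growth below 10, measured after cells in 96-well plates were exposed to a single compound concentration for 48 hours.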 Unmarked numbers belong to inactive results. Active and inactive are the calls of the source.

Experiments:
Assay in all cases: NCI-60 one-dose screen, 48 h (100 = growth as untreated, 0 = no growth, -100 = all killed)
Settings in all cases: 10 µM unless noted
DU-145 prostate = test system: DU-145 prostate
K-562 leukemia = test system: K-562 leukemia
MALME-3M melanoma = test system: MALME-3M melanoma
MDA-MB-231 breast = test system: MDA-MB-231 breast
SF-268 CNS = test system: SF-268 CNS
SF-295 CNS = test system: SF-295 CNS
SF-539 CNS = test system: SF-539 CNS
M14 melanoma = test system: M14 melanoma
HCT-15 colon = test system: HCT-15 colon
HT29 colon = test system: HT29 colon
SNB-75 CNS = test system: SNB-75 CNS
U251 CNS = test system: U251 CNS
PC-3 prostate = test system: PC-3 prostate
SK-MEL-5 melanoma = test system: SK-MEL-5 melanoma
UACC-62 melanoma = test system: UACC-62 melanoma
LOX IMVI melanoma = test system: LOX IMVI melanoma
SK-MEL-28 melanoma = test system: SK-MEL-28 melanoma
SNB-19 CNS = test system: SNB-19 CNS
RXF 393 renal = test system: RXF 393 renal
UACC-257 melanoma = test system: UACC-257 melanoma

SMILES | growth (DU-145 prostate) | growth (K-562 leukemia) | growth (MALME-3M melanoma) | growth (MDA-MB-231 breast) | growth (SF-268 CNS) | growth (SF-295 CNS) | growth (SF-539 CNS) | growth (M14 melanoma) | growth (HCT-15 colon) | growth (HT29 colon) | growth (SNB-75 CNS) | growth (U251 CNS) | growth (PC-3 prostate) | growth (SK-MEL-5 melanoma) | growth (UACC-62 melanoma) | growth (LOX IMVI melanoma) | growth (SK-MEL-28 melanoma) | growth (SNB-19 CNS) | growth (RXF 393 renal) | growth (UACC-257 melanoma)
NS(=O)(=O)N(c1cc(C(F)(F)F)cc(C(F)(F)F)c1)C1CCN(Cc2ccc(C(F)(F)F)cc2)CC1 | 8.8% (active) | 21% | 71.2% | 19.1% | 38.5% | 49.8% | 0.806% (active) | -0.587% (active) | 45.7% | 5.92% (active) | -4.94% (active) | 33% | 26% | 38.2% | 24.3% | 23.5% | 55.4% |  |  | 
CCN(CC)c1ccc(C(=C2C=CC(=[N+](CC)Cc3cccc(S(=O)(=O)O)c3)C=C2)c2ccc(N(CC)Cc3cccc(S(=O)(=O)O)c3)cc2)cc1 | 37.2% | 7.9% (active) | 59.4% | 62.3% | 34.5% | 15.5% | 62.1% | 19.5% | 85.1% | 12.8% | 33.2% | 20.8% | -3.18% (active) | 54% | 63.8% | 35.4% | 30.3% | 56.9% |  | 
COc1ccc(C2CC(c3ccc4c(c3)OCO4)=NN2C=O)cc1 (stereo unspecified) | 107% | 90.3% |  | 84.2% | 108% | 113% | 98.8% | 102% | 102% | 98% | 76.4% | 102% | 93.4% | 95.9% | 82.1% | 95.4% | 107% | 93.9% | 100% | 110%
CCOC(=O)C1C(=O)NC(C(=O)OCC)(C(=O)OCC)C1CC (stereo unspecified) | 117% | 114% |  | 98.7% | 108% | 113% | 122% | 110% | 92.8% | 111% | 107% | 105% | 92.9% | 101% | 98.1% | 95.6% | 123% | 105% | 116% | 106%
CCOC(=O)CNC(=O)C1(NC(=O)CNC(=O)OCc2ccccc2)CCCC1 | 121% | 103% |  | 99.1% | 107% | 126% | 92.2% | 110% | 102% | 105% | 83.9% | 106% | 98.7% | 112% | 97% | 95.4% | 107% | 102% | 135% | 110%
COc1ccc(N2CCN(CC(=O)N3CCN(c4nnc(-c5ccc(Cl)cc5)c(-c5ccc(Cl)cc5)n4)CC3)CC2)cc1 | 70.6% | 22.3% | 81.7% | 84.1% | 69.8% | 53.9% | 30.7% | 59.8% | 45% | 40.9% | 76.3% | 52.3% | 22.5% | 38% | 66.6% | 49.6% | 71.5% | 76% |  | 
Cc1cc(C)c2c(N)c3cccc(C)c3nc2n1 | 2.87% (active) | -11.1% (active) | -23.3% (active) | 14.7% | 9.97% (active) | 1.7% (active) | 1.42% (active) | -35.1% (active) | 10.4% | 0.696% (active) | 10.4% | 17.4% | -4.42% (active) | -38.7% (active) | -45.8% (active) | 1.49% (active) | -9.8% (active) | 18.6% |  | 
COc1ccc(/C=C2/SC(=Nc3c(C)nn(-c4ccccc4)c3N)NC2=O)cc1 | 43.6% | 15.2% |  | 66.3% | 58.8% | 8.06% (active) | 23.6% | 17.2% | 33.3% | 16.6% | 5.59% (active) | 40% | 29.1% | 21.2% | 26.8% | 33.1% | 58.7% | 51.3% | 83.6% | 59%
CCSc1ncc(Br)c(Sc2nc(N)nc3nc[nH]c23)n1 | 43.1% | 26.6% | 36.2% | 40.9% | 44.8% | 38.6% | 60.1% | 31.7% | 68.5% | 62.3% | 60.2% | 89.5% | 80.1% | 74.6% | 19.3% | 19.5% | 152% | 121% |  | 
O=C1OC(Oc2ccccc2)(c2ccccc2)c2ccccc21 (stereo unspecified) | 108% | 55.3% |  | 98.3% | 95.3% | 150% | 100% | 111% | 99.7% | 102% | 97.2% | 91.4% | 91.2% | 112% | 100% | 89.2% | 127% | 115% | 120% | 112%
Cc1sc2nc3c4ccccc4c(NCCCN(C)C)nn3c(=O)c2c1C | 41.5% | -73.8% (active) | -42.2% (active) | -23.6% (active) | 66.7% | 65.6% | 29% | -95.6% (active) | 17.1% | -17.8% (active) | 54.3% | 55.8% | 50.9% | 9.72% (active) | 44.3% | -39% (active) | -87.5% (active) | 81.6% |  | 
C(=C1c2ccccc2-c2ccccc21)c1ccncc1 | 84.9% | 11.4% |  | 44.2% | 54.8% | 35.6% | 56.3% | 18.7% | 26.9% | 8.42% (active) | -5.86% (active) | 27.8% | 58.6% | 46.6% | 30.8% | 39.5% | 68.8% | 45.1% | 72.3% | 74.5%
CC(=O)Nc1c(Cl)cc2c(c1Cl)Cc1ccccc1-2 | 108% | 104% |  | 80.3% | 111% | 132% | 105% | 107% | 99.9% | 106% | 94.7% | 92.4% | 86.9% | 97.3% | 84.8% | 87.9% | 124% | 101% | 104% | 106%
COc1ccc(N2CCN(CC(=O)N3CCN(c4nnc(-c5ccccc5)c(-c5ccccc5)n4)CC3)CC2)cc1 | 70.5% | 18.7% | 64.6% | 72.1% | 62.6% | 39.6% | 53.9% | 64.4% | 35.9% | 26.1% | 70.2% | 46.7% | 22% | 13.9% | 56.7% | 44.6% | 71.3% | 62.8% |  | 
COc1ccc2c(=O)c(OC)c(-c3cc(OC)c(OC)c(OC)c3)oc2c1 | 109% | 87.1% | 113% | 84.1% | 100% | 113% | 91.5% | 109% |  | 98.2% | 79.5% | 96.1% | 67.7% | 75.4% | 70.5% | 82.7% | 97.4% | 92.5% |  | 
c1ccc(CN=C(NCc2ccccc2)NCc2ccccc2)cc1 | 66.4% | 35.7% |  | 70.8% | 63.8% | 30% | 93.6% | 52.9% | 79.7% | 62.6% | 59.3% | 51.9% | 24.9% | 35% | 63.8% | 59.8% | 98.8% | 68.1% | 91.7% | -13.2% (active)
CSc1nc2nc3c(nc2c(=O)n1C)C(=O)c1ccccc1C3=O | -89.7% (active) |  | -93% (active) | -4.27% (active) | -17.9% (active) | -93.4% (active) | -99.8% (active) | -84.6% (active) | -72.1% (active) | -21.1% (active) | -98.3% (active) |  | -6.56% (active) | -96.4% (active) | -68.2% (active) | -70.9% (active) | -60.7% (active) | -66.2% (active) | -79.3% (active) | 
